In all, about 5,800 sequences were measured (“enrichment r”: median about 0.68, highest 2% from about 11 on). This excerpt belongs to a sample that is enriched for the highest values.

The labels stand for the following.
T1: UNK ZnF1-6 (called full-length) (human, UniProt Q9C0B0 30-357)
T1 sequence: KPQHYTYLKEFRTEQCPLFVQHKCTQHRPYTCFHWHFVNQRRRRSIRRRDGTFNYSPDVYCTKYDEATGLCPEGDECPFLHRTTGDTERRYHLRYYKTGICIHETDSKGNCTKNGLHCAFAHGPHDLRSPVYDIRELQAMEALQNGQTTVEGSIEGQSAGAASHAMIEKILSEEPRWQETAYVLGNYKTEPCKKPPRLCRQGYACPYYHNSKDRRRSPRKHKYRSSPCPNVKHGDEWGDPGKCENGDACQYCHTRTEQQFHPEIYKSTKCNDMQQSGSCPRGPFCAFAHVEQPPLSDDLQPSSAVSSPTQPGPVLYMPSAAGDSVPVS

B1: chr16:785952:786377:-|CDS|ENSG00000007376|control|control|control (ssRNA)
RNA: GGGAGUUCUACAGUCCGACGAUCCAGUCGCUGGACCAGCUCGUGCAGGCCUUACGGGCCACCCCCGACCCUGACCCCGAGGAUAGGGGCCCCAGGCCAGGCAGCCCCUCCGCACUCCUGCCUGGGCCCGGCCGGCCUCCUCCACAACAGAGGAUUGAGCAUCA
B2: chr1:162783069:162783171:+|3pUTR|ENSG00000162733|unk|FALSE|unique (ssRNA)
RNA: GGGAGUUCUACAGUCCGACGAUCUGAAAGUAGUUCAAAUUUGAAUUAGAAGAAUGAAGCUAGGACUUAUUUGGAAAAGGAGAUAGAAAAAAAAUGAUCAGAAACUGUGGGGCCUUAUUACCUUUGCAGUAAGUUAUCUUCUUCCAACAGAGGAUUGAGCAUCA
B3: chr15:64957256:64957357:+|3pUTR|ENSG00000166839|msi1|FALSE|unique (ssRNA)
RNA: GGGAGUUCUACAGUCCGACGAUCGCUGGAAAAUUGAAACAUAAUUUCACAAUUAUUCCUUUUUCCACCUUAAAUAAUAAGAGUAGAAUACUUUCUGUGUUUUUAUCUUAUACACAUGAAUAAAUGCUAUGGCUUAUCACAGUUCAACAGAGGAUUGAGCAUCA
B4: ENSG00000114744:stop:overlap|stop_codon|ENSG00000114744|stop_codon|NA|stop_codon (ssRNA)
RNA: GGGAGUUCUACAGUCCGACGAUCAACAAGCAUUGGAAGAGAUGAAGACAAAUCACUGUAGGAGAGUUGUUCGCAACAUCAAGUAGUACCAGUUUUAAGGUUUUAAUUCAUUUGAAUCACUUAUGAAUUGAUGAUAUACAGCAACAACAGAGGAUUGAGCAUCA
B5: ENSG00000066855:stop:overlap|stop_codon|ENSG00000066855|stop_codon|NA|stop_codon (ssRNA)
RNA: GGGAGUUCUACAGUCCGACGAUCGAGUGUUGUCCCUUCCAGCUGGCUUUAUUCAGCCCCACGUGUCCAAGCAUUGUCUGGGAUAGCCUUGUAUUGGAAAACCUGGCCCAUUCUGUAAAUAAAGGCUCCACUAGAAAAGACUCGCAACAGAGGAUUGAGCAUCA
B6: chr1:184691659:184691688:-|3pUTR|ENSG00000116406|msi1_unk|FALSE|overlapping (ssRNA)
RNA: GGGAGUUCUACAGUCCGACGAUCCUCCAACGUUGUAAUUACAACUCUACAUUCAUUUACUUACUUGACAUACUGCCACAAAGUAGUUUUUGAGUUCAUUAAAAAUUCCAAAGGCAUUAGUUGUUUUUUUUUUUUUUAGUGUUUCAACAGAGGAUUGAGCAUCA

This assay deals with T1, UNK ZnF1-6 (called full-length). As to the kind of experiment: nsRBNS (natural sequence RNA bind-n-seq); RBNS binding buffer (assumed for nsRBNS): 25 mM Tris pH 7.5, 150 mM KCl, 3 mM MgCl2, 0.01% Triton X-100, 500 ug/ml BSA, 20 U/ml SUPERase-In, 4 C; UNK is unkempt and MSI1 is Musashi-1; names of the RNAs are library labels; protein concentration not given here; high values mean tight binding.
As for B1, the binding signal amounted to 0.526 enrichment R.

The molecule B2 showed a binding signal of 1.05 enrichment R.

In turn, B3 showed a binding signal of 0.535 enrichment R.

In turn, B4 yielded a binding signal of 2.3 enrichment R.

In turn, B5 had a binding signal of 0.862 enrichment R.

In turn, B6 came in with a binding signal of 8.44 enrichment R.

Values taken from publication PMC12136788.
